In PubChem BioAssay (EPA / NIEHS):
Several values for one entry are separate records, joined by “and”; a condition that tells them apart may be missing. Equal entries are not always repeated. Where a structure was tested more than once in an assay, its records may differ in their call. Activity calls are given as the source filed them. Rule for the calls: active = hit-call score of the fitted dose curve at least 0.9, where 1 is the maximum; inactive = score below 0.9.

Legend:
[1] = read-out: Urokinase-type plasminogen activator receptor (uPAR), PLAUR (gene 5329); assay: BSK_4H_uPAR: BioMAP Diversity Plus: 4H Assay for Urokinase-type plasminogen activator receptor (uPAR) Biomarker Activity (AID 2283030); conditions: primary human endothelial cells (HUVEC); actives raise or lower the signal
Outline: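 HUVEC, 24 h post-dose; uPAR by ELISA; bidirectional fit vs DMSO baseline.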

[2] = read-out: Vascular endothelial growth factor receptor 2 (Homo sapiens) (UniProt P35968); assay: BSK_4H_VEGFRII: BioMAP Diversity Plus: 4H Assay for Vascular endothelial growth factor receptor 2 (VEGFR2) Biomarker Activity (AID 2283031); conditions: primary human endothelial cells (HUVEC); actives raise or lower the signal;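 for AC50: cell-surface VEGFR2 protein level quantified by ELISA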
Outline: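 HUVEC (human primary), 4H system; 24 h post-dose; VEGFRII by ELISA; bidirectional curve fit vs DMSO baseline; gain or loss of signal scored.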

[3] = read-out: Human Leukocyte Antigen - DR isotype (HLADR), HLA-DRA (gene 3122); assay: BSK_BE3C_HLADR: BioMAP Diversity Plus: BE3C Assay for Human Leukocyte Antigen - DR isotype (HLADR) Biomarker Activity (AID 2283032); conditions: primary human bronchial epithelial cells; actives raise or lower the signal
Outline: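 Human primary bronchial epithelial cells in the BE3C system were exposed to chemicals for 24 h, after which HLA-DR levels were quantified by ELISA. Activity was fitted bidirectionally, gain or loss of signal, against DMSO as negative control and baseline.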

[4] = read-out: Vascular cell adhesion molecule 1 (VCAM1), VCAM1 (gene 7412); assay: BSK_4H_VCAM1: BioMAP Diversity Plus: 4H Assay for Vascular cell adhesion molecule 1 (VCAM1) Biomarker Activity (AID 2283033); conditions: primary human endothelial cells (HUVEC); actives raise or lower the signal
Outline: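 Primary human umbilical vein endothelial cells were exposed to chemicals for 24 h, after which VCAM-1 was quantified by ELISA. Responses were fitted bidirectionally against DMSO as negative control and activity baseline.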

[5] = read-out: Interferon-gamma inducible Protein 10 (IP10), CXCL10 (gene 3627); assay: BSK_BE3C_IP10: BioMAP Diversity Plus: BE3C Assay for Interferon-gamma inducible Protein 10 (IP10) Biomarker Activity (AID 2283034); conditions: primary human bronchial epithelial cells; actives raise or lower the signal
Outline: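 Human primary bronchial epithelial cells were exposed to chemicals for 24 hours, after which IP-10 levels were measured by ELISA. Data were fitted bidirectionally against DMSO, which served as the negative control and activity baseline.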

[6] = read-out: Monokine induced gamma interferon (MIG), CXCL9 (gene 4283); assay: BSK_BE3C_MIG: BioMAP Diversity Plus: BE3C Assay for Monokine induced gamma interferon (MIG) Biomarker Activity (AID 2283035); conditions: primary human bronchial epithelial cells; actives raise or lower the signal
Outline: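 MIG level was determined by ELISA after 24 h chemical treatment of primary human bronchial epithelial cells. Values were fitted bidirectionally with DMSO as the negative control and activity baseline.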

[7] = read-out: Transforming growth factor beta 1 (TGFb1), TGFB1 (gene 7040); assay: BSK_BE3C_TGFb1: BioMAP Diversity Plus: BE3C Assay for Transforming growth factor beta 1 (TGFb1) Biomarker Activity (AID 2283036); conditions: primary human bronchial epithelial cells; actives raise or lower the signal
Outline: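 Human primary bronchial epithelial cells (BE3C system) were dosed with chemical and TGF-b1 levels measured by ELISA at 24 h. Activity was fitted bidirectionally relative to DMSO negative control as baseline.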

[8] = read-out: urokinase plasminogen activator (uPA), PLAU (gene 5328); assay: BSK_BE3C_uPA: BioMAP Diversity Plus: BE3C Assay for urokinase plasminogen activator (uPA) Biomarker Activity (AID 2283038); conditions: primary human bronchial epithelial cells; actives raise or lower the signal
Outline: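 ELISA read-out of uPA in human lung primary bronchial epithelial cultures, 24 h post-dosing. Gain or loss of signal fitted bidirectionally relative to DMSO baseline; cytotoxicity checked in parallel cultures via SRB total protein stain.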

[9] = read-out: Urokinase-type plasminogen activator receptor (uPAR), PLAUR (gene 5329); assay: BSK_BE3C_uPAR: BioMAP Diversity Plus: BE3C Assay for Urokinase-type plasminogen activator receptor (uPAR) Biomarker Activity (AID 2283039); conditions: primary human bronchial epithelial cells; actives raise or lower the signal
Outline: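 Primary human bronchial epithelial cells were dosed with chemical and harvested 24 h later; uPAR was quantified by ELISA. Activity was fitted bidirectionally against DMSO as negative control and baseline.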

[10] = read-out: Plasminogen activator inhibitor-1 (PAI1), SERPINE1 (gene 5054); assay: BSK_BE3C_PAI1: BioMAP Diversity Plus: BE3C Assay for Plasminogen activator inhibitor-1 (PAI1) Biomarker Activity (AID 2283037); conditions: primary human bronchial epithelial cells; actives raise or lower the signal
Outline: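 Human primary bronchial epithelial cells were exposed to chemical for 24 h, then PAI-1 was quantified by ELISA. Activity was fitted bidirectionally relative to the DMSO negative control baseline.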

Measured: AC50

CCc1c(Br)c(Br)c(Br)c(Br)c1Br
inactive: [1] | [2] | [3] | [4] | [5] | [6] | [7] | [8] | [9]

C=CC(=O)OCC(F)(F)C(F)(F)C(F)(F)C(F)(F)COC(=O)C=C
active: [1] 57.8 µM and 55.1 µM | [2] 9.64 µM | [3] 40.4 µM and 42.4 µM | [4] 25.5 µM and 24 µM | [5] 45.1 µM and 45.8 µM | [6] 44.1 µM and 46.5 µM | [8] 8.4 µM and 8.81 µM | [9] 21.5 µM
inactive: [2] | [9]

O=C(O)C(F)(F)C(F)(F)OC(F)(F)F
active: [2] 2.45 µM
inactive: [1] | [2] | [3] | [4] | [5] | [6] | [8] | [9]

O=C(O)C(F)(F)C(F)(F)C(F)(F)C(F)(F)C(F)(F)C(F)(F)C(F)(F)C(F)(F)C(F)(F)C(F)F
active: [3] 10.5 µM | [4] 47.8 µM and 55.4 µM | [5] 8.14 µM and 8.37 µM | [6] 15 µM and 14.9 µM | [10] 14 µM and 12.1 µM | [8] 16.5 µM and 10.6 µM | [9] 15.7 µM and 16.7 µM
inactive: [1] | [2]

O=C(O)C(F)(F)C(F)(F)C(F)(F)C(F)(F)F
inactive: [1] | [2] | [3] | [4] | [5] | [6] | [10] | [8] | [9]

CCCCCCCCCCCCCCCC[N+](C)(C)Cc1ccccc1
active: [1] 5.78 µM | [2] 38.8 µM | [3] 2.19 µM | [4] 1.78 µM | [5] 2.47 µM | [6] 10 µM | [7] 20 µM | [10] 20 µM | [8] 13.2 µM | [9] 9.42 µM

OCC(F)(F)C(F)(F)C(F)(F)C(F)(F)C(F)(F)C(F)(F)F
active: [1] 47.8 µM | [3] 41.7 µM | [6] 45.1 µM and 54.8 µM
inactive: [1] | [2] | [3] | [4] | [5] | [8] | [9]

Oc1ccc(Nc2ccccc2)cc1
inactive: [2] | [3] | [6] | [8] | [9]
active: [1] 3.14 µM | [4] 20 µM | [5] 3.97 µM | [7] 5.46 µM

CO[Si](OC)(c1ccccc1)c1ccccc1
inactive: [1] | [2] | [3] | [4] | [6] | [7] | [8] | [9]
active: [5] 26.6 µM
